The list is not random: actives were taken first. Their share in the collection is about 3.4%.
MITF TRPM1 inh: inhibitors of MITF-dependent TRPM1 promoter reporter, primary screen, cell-based, SK-MEL-5, single point, luciferase; SK-MEL-5 TRPM1 promoter luciferase, 24 h; inhibition, % at 12.5 µM; 0.83% of 330,000 active; AID 488899, 2010;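 active = mean inhibition across replicates of 60% or more, whatever share of single replicates reaches that level; inconclusive = some that reach 60%, reason not given; inactive = mean inhibition across replicates below 60%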
Shn3 inh set2: reduction of Shn3 3'UTR firefly luciferase signal, primary screen, Schnurri-3 inhibitor project, cell-based, Clone20 osteoblasts, set 2 | Clone20 osteoblast Shn3 3'UTR firefly luciferase, 24 h | inhibition, % at 12.5 µM | 0.52% of 360,000 active | AID 588674, 2011;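 active = mean inhibition of at least 75% with every replicate also reaching 75%; inconclusive = mean inhibition at least 75% but some replicate below; inactive = mean inhibition below 75%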
TWEAK Fn14 block: inhibitors of TWEAK-Fn14 signaling, primary screen, luciferase reporter cells, uHTS. TWEAK-stimulated Fn14 reporter cells, luciferase luminescence, 8 h. inhibition, % at 10 µM. 2% of 360,000 active. AID 1159606, 2016; in the data active = inhibition above about 50%
HIF-2a inh: HIF-2a reporter inhibitors, primary screen, luminescence, 786-0 RCC cells | 0.72% of 360,000 active | inhibition, % at 18.8 µM | 786-0 RCC cells HIF-2a reporter, luciferase luminescence, overnight;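 active = inhibition of the luminescence signal of 40% or more relative to plate controls, in a single-dose primary screen at 18.75 µM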
LMP1 NFkB inh: EBV LMP1-driven NF-kappaB luciferase reporter inhibitors, primary screen, cell-based, luminescence, single point; inhibition, % at 12.5 µM; 0.69% of 350,000 active; LMP1-induced NF-kappaB luciferase reporter cells; in the data active = inhibition above about 41%; inconclusive = no clear call, values can overlap the other calls
TROY NFkB inh: inhibitors of TROY-driven NF-kB signaling, primary screen, Q293 LMP1-TROYcd cells, NF-kB luciferase, uHTS. Q293 LMP1-TROYcd NF-kB luciferase reporter, 4 h. inhibition, % at 10 µM. 0.98% of 360,000 active. AID 1347056, 2019;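 active = compounds whose plate-normalised and pattern-corrected inhibition of the luciferase reporter signal at the single screening dose is 50% or more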
A number is an active result; 0 = inactive; ? = inconclusive; - = no result given.

SMILES	MITF TRPM1 inh	Shn3 inh set2	TWEAK Fn14 block	HIF-2a inh	LMP1 NFkB inh	TROY NFkB inh
COc1cc(C(CCN2CCCC(C)C2)c2c(OC)cc(OC)c3c(-c4ccccc4)cc(=O)oc23)cc(OC)c1OC (stereo not drawn)	90	0	0	0	0	0
Cc1ccc(S(=O)(=O)N(OCc2ccccc2)C(C)C(=O)O)cc1 (stereo not drawn)	-	0	0	0	-	0
CCC(=O)OC1c2ccccc2C(=O)N1Cc1ccccc1 (stereo not drawn)	0	0	0	0	87	0
CCc1ccccc1-n1c(SCC(=O)Nc2ccc3c(c2)OCCO3)nc2[nH]ncc2c1=O	0	0	88	0	0	80
C=CCn1c(O)c(N=NC(=S)Nc2ccccc2F)c2ccccc21	0	0	0	0	60	0
Cc1ccccc1Cn1nnc(-c2ccc3c(c2)OCO3)n1	0	0	79.5	0	0	0
CCN1/C(=C/c2ccc3ccccc3[n+]2CCCS(=O)(=O)[O-])C=Cc2cc(C)ccc21	0	0	0	0	0	0
CS(=O)(=O)c1ccc(Cl)c(NC(=O)COC(=O)CCN2C(=O)C3CC=CCC3C2=O)c1 (stereo not drawn)	0	0	0	0	0	0
Cc1ccc([N+](=O)[O-])cc1N(CC(=O)Nc1ccc(S(=O)(=O)Nc2cccc(C(F)(F)F)c2)cc1)S(C)(=O)=O	0	0	85	0	0	70
CCOc1ccccc1N(CC(=O)Nc1ccccc1Br)S(=O)(=O)c1ccccc1	-	0	0	0	0	0
Cc1[nH]n(-c2ccccc2)c(=O)c1N=Nc1nccs1	0	0	0	0	0	0
CSc1nsc(SCC(=O)Nc2ccc(F)cc2F)n1	0	0	0	0	0	0
COc1cc(/C=C2\COC/C(=C\c3cc(OC)c(OC)c(OC)c3)C2=O)cc(OC)c1OC	92.1	96.1	101.8	92.7	91.4	77.6
CC(C)c1ccc(CC(=O)N2CCC2(C)C(=O)Nc2cccc(C#N)c2)cc1 (stereo not drawn)	-	0	0	0	-	0
Cc1ccc(-c2nnc(SCCC(=O)N3CCOCC3)o2)cc1	0	0	0	0	0	0
CCCCn1c(N)c(N(CC)C(=O)C2CCC2)c(=O)[nH]c1=O	-	0	0	0	0	0
O=C(Nc1ccc(-c2nc3ccccc3[nH]2)cc1)C1CCCO1 (stereo not drawn)	0	0	73	0	0	0
O=[N+]([O-])c1ccccc1-c1ccc(/C=N/n2cnnc2)o1	0	0	0	0	0	0
CC(C)c1nnc(NC(=O)CCS(=O)(=O)c2ccccc2)s1	0	0	0	0	0	0
O=C(N/N=C/c1cccs1)C(=O)Nc1cccc(Cl)c1	0	0	0	0	0	0
CC(C)(C)c1cc[n+](C2=C([O-])c3ccccc3C(=O)/C2=N\S(=O)(=O)c2cccs2)cc1	-	0	83.6	0	-	69.8
Cc1nc(-c2cccc(NC(=O)c3ccc(Br)o3)c2)cs1	0	0	0	0	0	0
CC(=O)NC(c1cccc(F)c1)c1nc(-c2cccs2)cs1 (stereo not drawn)	-	0	0	0	-	0
COc1ccc(C(=O)/C=C/Nc2cccc(O)c2)cc1	0	0	52	0	0	0
O=C(O)C(SC(C(=O)O)c1ccccc1)c1ccccc1 (stereo not drawn)	0	0	0	0	0	0
SMILES	MITF TRPM1 inh	Shn3 inh set2	TWEAK Fn14 block	HIF-2a inh	LMP1 NFkB inh	TROY NFkB inh
CC(=O)c1cccc(NC(=O)c2ccc3c(c2)CCN3S(=O)(=O)c2ccccc2)c1	0	0	74	0	0	0
CCn1c(=O)c2cc(C(=O)NCc3cccs3)sc2c2ccccc21	0	0	0	0	51.6	0
COc1ccc(-c2cc3ccccc3cn2)cc1	0	0	0	0	0	0
O=C(Nc1ccccc1)c1nc[nH]c1C(=O)NCCCNC(=O)c1[nH]cnc1C(=O)Nc1ccccc1	0	0	0	0	0	0
O=C(CCCCCNc1nc(=S)[nH]c2ccccc12)N1CCN(c2ccccn2)CC1	0	0	0	0	0	0
O=C(c1ccccc1Cl)N(C(=O)c1ccccc1Cl)c1nccc(-c2cccs2)n1	0	0	77	0	0	67
